PubChem BioAssay AID1159580 (chemical genetic matrix, 2015)
Values joined by “and” are separate entries in the source; they are usually repeats but may differ in a detail not shown here. Equal values may be shown once. About 2,000 (36%) of roughly 5,500 compounds were called active. Roughly 18% stayed inconclusive and do not appear here. No stated cut-off is given here; in the data, active means normalized growth mostly below about 0.91 (no sharp cut-off); inconclusive means no clear call, values can overlap the other calls; inactive means mostly above about 0.92. The list shows a part of the results.

Assay: chemical genetic growth profiling, strain panel (AID 1159580);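 further: tested at 20 µM; growth read once vehicle control cultures reached saturation at 30 °C; 1 = growth at the plate median or of vehicle wells; lower values mean less growth of the strain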
Settings: S. cerevisiae deletion strains, growth OD
[1] = locus YGR078C, strain PAC10, active compounds read low
[2] = locus YPL241C, strain CIN2, active compounds read low

Measured: normalized growth

NC(N)=NOCCC(N)C(=O)O (centres undefined)
inactive: locus YAL040C, strain CLN3, active compounds read low 0.988 | locus YER002W, strain NOP16, active compounds read low 0.98 | [1] 0.996 | locus YGR229C, strain SMI1, active compounds read low 1.01 | locus YMR263W, strain SAP30, active compounds read low 0.98 | locus YNL175C, strain NOP13, active compounds read low 0.984 | locus YNL197C, strain WHI3, active compounds read low 0.984 | locus YNL224C, strain SQS1, active compounds read low 0.999 | locus YOR083W, strain WHI5 (second series), active compounds read low 0.975 | [2] 0.996

CC[C@]12CCCN3CCc4c(n(c5ccccc45)[C@](O)(C(=O)OC)C1)[C@@H]32
inactive: locus YAL013W, strain DEP1, active compounds read low 0.984 | locus YAL021C, strain ccr4, active compounds read low 0.986 | locus YAL026C, strain drs2, active compounds read low 0.983 | locus YAL030W, strain snc1, active compounds read low 0.984 | locus YBL061C, strain skt5, active compounds read low 0.979 | locus YBR009C, strain hhf1, active compounds read low 0.999 | locus YBR021W, strain FUR4, active compounds read low 0.998 | locus YBR023C, strain chs3, active compounds read low 0.991 | locus YBR171W, strain sec66, active compounds read low 0.983 | locus YBR229C, strain ROT2, active compounds read low 0.951 | locus YBR231C, strain swc5, active compounds read low 0.994 | locus YBR279W, strain paf1, active compounds read low 0.98 | locus YCL011C, strain gbp2, active compounds read low 0.985 | locus YCL016C, strain dcc1, active compounds read low 0.966 | locus YCL029C, strain bik1, active compounds read low 0.978 | locus YCL061C, strain MRC1, active compounds read low 0.986 | locus YCL069W, strain vba3, active compounds read low 0.987 | locus YCR088W, strain abp1, active compounds read low 0.981 | locus YDL005C, strain med2, active compounds read low 0.96 | locus YDL035C, strain GPR1, active compounds read low 0.966 | locus YDL040C, strain nat1, active compounds read low 0.989 | locus YDL074C, strain BRE1, active compounds read low 0.991 | locus YDL101C, strain DUN1, active compounds read low 0.977 | locus YDL185W, strain tfp1, active compounds read low 0.964 | locus YDL192W, strain arf1, active compounds read low 0.979 | locus YDR001C, strain nth1, active compounds read low 0.98 | locus YDR069C, strain doa4, active compounds read low 0.991 | locus YDR101C, strain arx1, active compounds read low 0.964 | locus YDR137W, strain rgp1, active compounds read low 0.954 | locus YDR159W, strain sac3, active compounds read low 1.01 | locus YDR162C, strain NBP2, active compounds read low 0.97 | locus YDR195W, strain ref2 0.952 | locus YDR297W, strain sur2, active compounds read low 0.99 | locus YDR318W, strain mcm21, active compounds read low 1 | locus YDR334W, strain swr1, active compounds read low 0.975 | locus YDR335W, strain msn5, active compounds read low 0.979 | locus YDR388W, active compounds read low 0.978 | locus YDR392W, strain spt3, active compounds read low 0.946 | locus YDR502C, strain sam2, active compounds read low 0.978 | locus YEL003W, strain gim4, active compounds read low 0.984 | locus YEL037C, strain rad23, active compounds read low 0.979 | locus YEL061C, strain CIN8 (second series), active compounds read low 0.986 | locus YEL061C, strain CIN8, active compounds read low 0.982 | locus YER015W, strain faa2, active compounds read low 0.985 | locus YER016W, strain bim1, active compounds read low 0.969 | locus YER110C, active compounds read low 0.979 | locus YER111C, strain swi4, active compounds read low 0.978 | locus YER155C, strain BEM2 (second series), active compounds read low 0.958 | locus YER155C, strain BEM2, active compounds read low 0.995 | locus YER167W, strain BCK2, active compounds read low 0.996 | locus YFR010W, strain ubp6, active compounds read low 0.998 | locus YGL078C, strain dbp3, active compounds read low 0.997 | locus YGL086W, strain mad1, active compounds read low 0.977 | locus YGL167C, strain pmr1, active compounds read low 0.979 | locus YGL173C, strain kem1, active compounds read low 0.984 | locus YGL227W, strain vid30, active compounds read low 0.981 | locus YGL240W, strain doc1, active compounds read low 1.02 | locus YGL248W, strain PDE1, active compounds read low 0.993 | locus YGL253W, strain hxk2, active compounds read low 0.981 | [1] 0.982 | locus YGR135W, strain pre9, active compounds read low 1.04 | locus YGR252W, strain gcn5, active compounds read low 1.07 | locus YHR013C, strain ard1, active compounds read low 0.953 | locus YHR027C, strain rpn1, active compounds read low 0.991 | locus YHR030C, strain SLT2, active compounds read low 0.992 and 0.98 | locus YHR079C, strain IRE1 (second series), active compounds read low 0.961 | locus YHR079C, strain IRE1, active compounds read low 0.964 | locus YHR094C, strain hxt1, active compounds read low 0.981 | locus YHR129C, strain ARP1, active compounds read low 0.988 | locus YHR142W, strain chs7, active compounds read low 0.964 | locus YHR200W, strain rpn10, active compounds read low 0.971 | locus YIL066C, strain RNR3, active compounds read low 0.977 | locus YIL073C, strain SPO22, active compounds read low 0.965 | locus YIL125W, strain kgd1, active compounds read low 0.988 | locus YIR030C, strain dcg1, active compounds read low 0.99 | locus YJL092W, strain hpr5, active compounds read low 0.993 | locus YJL095W, strain BCK1 (second series), active compounds read low 0.973 | locus YJL095W, strain BCK1, active compounds read low 1.01 and 0.994 | locus YJL115W, strain asf1, active compounds read low 1 | locus YJL129C, strain trk1, active compounds read low 0.974 | locus YJL134W, strain LCB3, active compounds read low 0.99 | locus YJL154C, strain vps35, active compounds read low 0.968 | locus YJL164C, strain tpk1, active compounds read low 0.997 | locus YJL166W, strain qcr8, active compounds read low 1.01 | locus YJL168C, strain set2, active compounds read low 0.984 | locus YJL187C, strain SWE1 (second series), active compounds read low 0.979 | locus YJL187C, strain SWE1, active compounds read low 0.985 | locus YJR043C, strain POL32, active compounds read low 0.977 | locus YJR066W, strain TOR1, active compounds read low 0.925 | locus YKL009W, strain mrt4, active compounds read low 0.985 | locus YKL068W, active compounds read low 0.987 | locus YKL085W, strain MDH1 (second series), active compounds read low 0.997 | locus YKL085W, strain MDH1, active compounds read low 0.997 | locus YKL160W, strain elf1, active compounds read low 0.962 | locus YKR001C, strain vps1, active compounds read low 0.977 | locus YKR026C, strain gcn3, active compounds read low 0.988 | locus YKR091W, strain srl3, active compounds read low 0.982 | locus YLL001W, strain dnm1, active compounds read low 0.986 | locus YLL026W, active compounds read low 1 | locus YLL041C, strain sdh2, active compounds read low 0.987 | locus YLR027C, strain aat2, active compounds read low 0.989 | locus YLR039C, strain RIC1, active compounds read low 1.03 | locus YLR058C, strain SHM2, active compounds read low 0.976 | locus YLR102C, strain apc9, active compounds read low 0.982 | locus YLR113W, strain HOG1, active compounds read low 0.976 | locus YLR221C, strain rsa3, active compounds read low 1 | locus YLR258W, strain gsy2, active compounds read low 0.964 | locus YLR262C, strain YPT6 (second series), active compounds read low 0.977 | locus YLR262C, strain YPT6, active compounds read low 0.912 | locus YLR268W, strain sec22, active compounds read low 0.963 | locus YLR320W, strain mms22, active compounds read low 0.995 | locus YLR330W, strain CHS5, active compounds read low 0.988 | locus YLR342W, strain FKS1 (second series), active compounds read low 0.997 | locus YLR342W, strain FKS1, active compounds read low 0.989 | locus YLR357W, strain rsc2, active compounds read low 0.953 | locus YLR370C, strain arc18, active compounds read low 0.975 | locus YLR371W, strain rom2, active compounds read low 0.987 | locus YLR384C, strain iki3, active compounds read low 0.977 | locus YLR418C, strain cdc73, active compounds read low 0.989 | locus YML016C, strain PPZ1, active compounds read low 0.991 | locus YML032C, strain rad52, active compounds read low 0.967 | locus YML120C, strain ndi1, active compounds read low 0.99 | locus YML124C, strain tub3, active compounds read low 0.989 | locus YMR058W, strain fet3, active compounds read low 0.983 | locus YMR078C, strain ctf18, active compounds read low 0.977 | locus YMR125W, strain sto1, active compounds read low 0.98 | locus YMR129W, active compounds read low 0.985 | locus YMR205C, strain PFK2, active compounds read low 0.97 | locus YMR223W, strain ubp8, active compounds read low 1.03 | locus YMR231W, strain pep5, active compounds read low 0.982 | locus YMR307W, strain GAS1, active compounds read low 0.967 | locus YNL067W, strain RPL9B, active compounds read low 0.987 | locus YNL071W, strain lat1, active compounds read low 0.981 | locus YNL128W, strain TEP1, active compounds read low 0.974 | locus YNL153C, strain GIM3, active compounds read low 0.994 | locus YNL183C, strain NPR1, active compounds read low 0.915 | locus YNL209W, strain ssb2, active compounds read low 0.988 | locus YNL233W, strain BNI4, active compounds read low 0.99 | locus YNL248C, strain rpa49, active compounds read low 0.99 | locus YNL250W, strain rad50, active compounds read low 0.984 | locus YNL271C, strain bni1, active compounds read low 0.986 | locus YNL298W, strain CLA4, active compounds read low 0.987 | locus YNL307C, strain MCK1, active compounds read low 0.981 | locus YNL322C, strain KRE1 (second series), active compounds read low 0.969 | locus YNR049C, strain mso1, active compounds read low 0.978 | locus YNR052C, strain pop2, active compounds read low 0.993 | locus YOL012C, strain htz1 0.992 | locus YOL147C, strain pex11, active compounds read low 0.989 | locus YOR001W, strain rrp6, active compounds read low 1.02 | locus YOR061W, strain CKA2, active compounds read low 0.976 | locus YOR069W, strain VPS5, active compounds read low 0.992 | locus YOR070C, strain gyp1, active compounds read low 0.995 | locus YOR080W, strain dia2, active compounds read low 0.972 | locus YOR083W, strain WHI5, active compounds read low 0.98 | locus YOR106W, strain vam3, active compounds read low 0.984 | locus YOR136W, strain idh2, active compounds read low 0.969 | locus YOR144C, strain elg1, active compounds read low 0.984 | locus YOR184W, strain ser1, active compounds read low 0.98 | locus YOR231W, strain MKK1, active compounds read low 1.01 | locus YOR265W, strain rbl2, active compounds read low 0.995 | locus YOR270C, strain vph1, active compounds read low 0.988 | locus YOR290C, strain snf2, active compounds read low 0.979 | locus YOR316C, strain cot1, active compounds read low 0.968 | locus YPL051W, strain arl3, active compounds read low 0.971 | locus YPL078C, strain atp4, active compounds read low 0.973 | locus YPL106C, strain sse1, active compounds read low 0.959 | locus YPL240C, strain hsp82, active compounds read low 0.985 | [2] 0.967 | locus YPL256C, strain CLN2, active compounds read low 0.984 | locus YPR119W, strain clb2, active compounds read low 0.975 | locus YPR141C, strain kar3, active compounds read low 0.979 | locus YPR163C, strain tif3, active compounds read low 0.974 | locus YPR167C, strain met16, active compounds read low 0.995 | strain wtn01, active compounds read low 1
